Rows were chosen to be rich in hits. Some 3.3% of all compounds tested hit in one or more screens of this group.
14-3-3 Bad inh – disrupts binding of bovine 14-3-3 zeta to phospho-Bad peptide. P63103. TR-FRET 14-3-3zeta/Dy647-pBad peptide displacement, 1 h. inhibition, % at 21.7 µM. 220,000 tested, 0.71% active;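 active means inhibition above about 70%, limit read from the data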;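 further: 0% = full 14-3-3 plus peptide FRET controls and 100% = background without 14-3-3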
Target sequence (P63103 whole entry, looked up): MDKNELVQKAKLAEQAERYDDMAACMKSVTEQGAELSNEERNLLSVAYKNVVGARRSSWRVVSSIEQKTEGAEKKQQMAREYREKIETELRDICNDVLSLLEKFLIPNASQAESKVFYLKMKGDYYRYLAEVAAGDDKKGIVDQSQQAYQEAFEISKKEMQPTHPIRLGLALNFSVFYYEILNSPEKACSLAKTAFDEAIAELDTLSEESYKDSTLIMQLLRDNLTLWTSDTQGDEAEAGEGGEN
eIF4E-4G inh – inhibitors of eIF4E and eIF4G interaction in translation initiation; P63073+Q04637; TR-FRET eIF4E-eIF4GI(517-606) binding, 2 h; inhibition, % at 21.7 µM; 220,000 tested, 0.37% active; AID 782;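 further: 0% = full FRET control wells and 100% = background wells lacking eIF4GI fragment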
Mcl1-Noxa inh – disrupts binding of human Mcl-1 to Noxa peptide. TR-FRET Mcl-1/Noxa peptide binding, 2 h. Q07820. 220,000 tested, 1.5% active. inhibition, % at 21.7 µM;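 active means compounds that cut the protein-peptide binding signal by more than 50% relative to plate controls in a single-dose test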;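 further: His-tagged Mcl-1 with rhodamine Noxa BH3 peptide and terbium anti-His antibody; 0% = Mcl-1 plus Noxa peptide wells and 100% = peptide-only wells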
Target sequence (Q07820 whole entry, looked up): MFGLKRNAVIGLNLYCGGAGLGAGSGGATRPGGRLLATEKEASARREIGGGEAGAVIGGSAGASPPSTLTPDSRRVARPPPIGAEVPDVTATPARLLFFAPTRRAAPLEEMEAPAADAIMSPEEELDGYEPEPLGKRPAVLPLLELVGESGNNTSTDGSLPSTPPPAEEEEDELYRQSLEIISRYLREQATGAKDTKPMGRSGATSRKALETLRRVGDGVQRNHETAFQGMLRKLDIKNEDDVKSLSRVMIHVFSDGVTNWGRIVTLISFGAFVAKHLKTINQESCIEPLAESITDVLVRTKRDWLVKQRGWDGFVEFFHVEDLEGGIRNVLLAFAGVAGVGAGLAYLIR
Bim-Mcl-1 – inhibitors of Bim-Mcl-1 interaction, human; Bead-based flow cytometry, Bim peptide-Mcl-1 binding; Q07820; inhibition, % at 10 µM; 190,000 tested, 0.1% active; AID 1009; in the data active means inhibition above about 40%;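 further: 0% = no compound tracer wells and 100% = peptide blocker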
Mcl1-Bid inh – disrupts binding of human Mcl-1 to Bid peptide. 220,000 tested, 0.97% active. Q07820. TR-FRET Mcl-1/Bid-Dy647 peptide binding, 1536-well. inhibition, % at 21.7 µM;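 active means compounds that cut the binding signal by more than half at the single screening dose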;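 further: His-tagged Mcl-1 with europium anti-His antibody binding Bid BH3 peptide; 0% = Mcl-1 plus peptide wells and 100% = peptide-only wells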
NCF1 inh – blocks human p47phox regulatory protein of NADPH oxidases; p47phox/p22phox peptide binding, fluorescence polarization, 2 h; P14598; inhibition, % at 24.7 µM; 220,000 tested, 0.53% active;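 further: 0% = p47phox with labelled peptide and 100% = labelled peptide alone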
* = called active by the depositor; . = no result shown; + = active, no number; [ ] = remark or other dose.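 How the source made its calls, unless noted: active means inhibition above about 30% (limit read from the data); inactive means the rest.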

SMILES	14-3-3 Bad inh	eIF4E-4G inh	Mcl1-Noxa inh	Bim-Mcl-1	Mcl1-Bid inh	NCF1 inh
C/C(=N\NC(=O)c1c(-c2ccccc2Cl)noc1C)c1cccc(NC(=O)C(C)C)c1	-8	-7	3	-3	-4	-4
Cc1cc(/C=C(\C#N)C(=O)N2CCOCC2)c(C)n1C1CCCC1	1	0	-2	.	-89	5
S=c1[nH]c(-c2ccccc2)cn1/N=C/c1ccccc1Br	-2	-1	28	-6	-34	3
Cc1cc(N2C(=O)[C@@H]3[C@H](C2=O)[C@@H]2C[C@H]3C(Br)C2Br)no1 (some centres undefined)	-8	-6	1	.	-15	-11
CCOC(=O)c1cccc(NC(=O)CCNS(=O)(=O)c2ccc3c(c2)CCN3C(=O)CC)c1	3	4	21	-4	70*	1
O=C1/C(=C/c2cccs2)SC(=S)N1NS(=O)(=O)c1ccccc1	2	0	21	.	30	-1
COc1cc(CN2CCSCC2)cc(OC)c1OC	44	-11	22	-6	21	7
CCN1CCN(Cc2ccc(NC(=O)c3cc(NC(=O)c4ccno4)cc(OC)c3)cc2C(F)(F)F)CC1	-1	-4	17	.	-25	-15
CCn1cc(C(=O)NCc2cccs2)c(=O)c2cc(S(=O)(=O)N3CCOCC3)ccc21	11	-3	20	.	51*	-8
O=C(N[C@@H](Cc1ccccc1)C(=O)OCc1ccccc1)c1nc[nH]c1C(=O)N1CCc2ccccc2C1	-14	-4	-111	.	-68	-6
CCCCC(=O)Nc1cccc(NC(=S)NC(C)=O)c1	4	1	8	-3	-42	-10
O=C(CNC(=O)c1cccs1)NCC(=O)OCc1ccccc1Br	-1	0	15	-2	3	6
CCOC(=O)C1C(c2cccs2)NC(=O)N(C)C1(O)C(F)(F)F (centres undefined)	-13	-2	0	-1	61*	-7
N#C/C(=C\c1cccnc1)c1nc2c(s1)CCCC2	-10	2	-12	0	3	-2
O=S(=O)(c1ccc2c(c1)oc1ccccc12)N1CCOCC1	+[fluorescence artefact?]	-2	8	0	3	-10
O=C(O)c1cccc(-n2cccc2/C=C2\NC(=O)N(Cc3ccc(F)cc3)C2=O)c1	40	11	12	-2	-54	-26
O=c1c2c3c(sc2[nH]c(=S)n1Cc1ccco1)CCC3	21	30	76*	.	-50	-14
CC(=O)Nc1nc(C2COc3ccccc3O2)cs1 (centres undefined)	5	4	-11	0	6	-10
CCOc1cccc(/C(O)=C2/C(=O)C(=O)N(Cc3ccco3)C2c2ccncc2)c1 (centres undefined)	74*	1	11	0	-80	-11
CC1(C)CC2=C(CO1)C(=S)NC(c1ccccc1)N2CC1CCCO1 (centres undefined)	1	95*	3	.	-49	-3
CCN1/C(=C\C=C2\C(=O)N(c3ccccc3)C(=S)N2C)Sc2ccccc21	95*	-8	60*	-5	78*	23
CC(=O)Nc1ncc2c(n1)CC(c1ccco1)CC2=O (centres undefined)	0	-6	1	-1	-6	-6
Nc1c(C(=O)N/N=C/c2ccc(Cl)cc2)cnn1-c1ccccc1	3	-6	7	.	-5	8
O=c1c2ccccc2sn1-c1ccc(S(=O)(=O)N2CCCC2)cc1	-14	8	38	-5	-32	30*
Nc1ccc(-c2cc(N)n(-c3ccccc3)n2)cc1	81*	8	34	-3	-4	14
SMILES	14-3-3 Bad inh	eIF4E-4G inh	Mcl1-Noxa inh	Bim-Mcl-1	Mcl1-Bid inh	NCF1 inh
COc1cccc(Oc2c(C)oc3c(CN4CCCC4)c(O)ccc3c2=O)c1	5	0	-5	.	96*	-4
CCSc1ncc(CO)c(N)n1	5	1	10	.	-3	-8
COc1cc(C(=O)OCC(=O)NCc2ccco2)cc(OC)c1OC	-9	-9	13	-3	-15	-4
Cc1cccc(N2CCN(c3ccc(NC(=O)/C=C(/C(=O)O)c4ccccc4)cc3)CC2)c1	19	14	52*	-2	-10	10
CC1CCCCC1NCC(=O)NCc1ccc(F)cc1 (centres undefined)	57	1	25	0	58*	4
CC(c1nccs1)N(C)C(=O)CCc1nnc(CCc2ccccc2)o1 (centres undefined)	-7	1	1	-8	3	4
Cc1c(C(=O)NCc2cccs2)oc2ccc(S(=O)(=O)N3CCOCC3)cc12	-7	-2	-7	-1	2	-10
Cc1ccc(S(=O)(=O)n2cnc3cc([N+](=O)[O-])ccc32)cc1C	71*	2	19	-1	23	7
CC(C)Nc1ccc(Nc2ccnc3cc4ccccc4cc23)cc1	-1	14	68*	.	-33	12
CSc1ccc(N=Nc2c(C)[nH]n(C)c2=O)cc1	-2	-1	11	.	-13	-29
CSc1nc(N(C)C)c2ccccc2n1	-4	3	1	1	-21	-4
Cc1ccc(S(=O)(=O)N2CCN(Cc3ccccc3C(F)(F)F)CC2)cc1	82*	10	0	-4	35	-8
O=C(CSc1nnnn1-c1ccccc1)Nc1nsc(-c2ccc(Cl)cc2)n1	22	5	-33	-6	9	21
N#Cc1c(-c2ccccc2)cc(-c2ccco2)c(C#N)c1N	12	-2	74*	-1	14	-54
Cc1ccc(CNC(=O)CCS(=O)(=O)c2ccc(Br)cc2)cc1	96*	4	5	-1	-90	-7
CCCC(=O)Nc1sc2c(c1C(=O)Nc1ccccn1)CCCC2	-10	1	7	-2	-40	-3
CN(C)C=Nc1c(Br)cc(Br)c2nonc12	6	1	60*	-5	-32	-117
NC(=O)CSc1nnc(-c2ccc3c(c2)OCO3)o1	-5	-3	-7	0	-29	-2
CC1(N(O)C=C2C=CC(=O)C=C2)CCCCC1=O (centres undefined)	-5	-3	-15	.	-8	15
CN(C(=O)CSc1nnc(Nc2ccccc2)s1)c1c(N)n(Cc2ccccc2)c(=O)[nH]c1=O	-4	0	53*	8	-18	-11
CCOC(=O)c1c(CS(=O)(=O)c2ccccc2)n(C)c2cc(Br)c(O)c(CN(C)C)c12	1	1	62*	0	-26	-5
COc1cccc(/C=N/Nc2nn3cnnc3c3ccccc23)c1O	-9	-3	53*	16	-73	9
O=C1Nc2ccccc2/C1=C/c1cnc(-c2ccccc2)[nH]1	58	-60	65*	.	9	-16
O=C(N/N=C\c1ccc(Cl)s1)c1ccc(Cn2cccn2)o1	-3	16	-1	-3	-13	-5
